Only some compounds are listed: those with a hit (about 11% of all), similar ones and a draw of the others.
ALDH1A1 block: blocks purified human ALDH1A1 activity; Purified ALDH1A1, NADH fluorescence, propionaldehyde substrate; Potency, µM (top dose mostly 75.3 µM), most hits filed as inhibitors; hit rate 7.3% among 220,000; active = well fitted inhibition curve with a large enough effect, not every such curve was filed as active; inconclusive = small, poorly fitted or top-dose-only effect, or another doubt; inactive = no such curve, though single readings can be large or run the other way
HttQ103 aggreg: inhibitors of mutant huntingtin aggregate formation in PC12 cells; PC12 HttQ103-GFP aggregates, Acumen cytometry, 40 h; Potency, µM (doses to about 46.1 µM), most hits filed as inhibitors; hit rate 1.1% among 220,000; AID 1688; also: nearly all actives have a fitted effect of over 60% in size
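Aggregate formation scored by laser-scanning cytometer (488 excitation, 500–530 emission) in lysed PC12 cells expressing Q103-GFP after 100 nM tebufenozide induction; library tested in dose series, with ATPLite reagent added in the multiplex.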
CBFb-RUNX1 inh: blocks binding between human CBF-beta and RUNX1 | AlphaScreen CBFb-His/RUNX1-biotin binding, biochemical | Potency, µM (highest dose often 59.8 µM), most hits filed as inhibitors | 230,000 tested, under 10 active | Q01196+Q13951
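Proteins preincubated together for 20 min at RT before compound addition; 15 min later, nickel and streptavidin beads were added and left 90 min prior to AlphaScreen measurement.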
HPGD inh: blocks human HPGD enzyme activity; purified HPGD, NADH fluorescence kinetic, PGE2 substrate; hit rate 4.3% among 150,000; Potency, µM, most hits filed as inhibitors; AID 894; active = well fitted inhibition curve with a large enough effect, not every such curve was filed as active; inconclusive = small, poorly fitted or top-dose-only effect, or another doubt; inactive = no such curve, though single readings can be large or run the other way
Target sequence (P15428 whole entry, looked up): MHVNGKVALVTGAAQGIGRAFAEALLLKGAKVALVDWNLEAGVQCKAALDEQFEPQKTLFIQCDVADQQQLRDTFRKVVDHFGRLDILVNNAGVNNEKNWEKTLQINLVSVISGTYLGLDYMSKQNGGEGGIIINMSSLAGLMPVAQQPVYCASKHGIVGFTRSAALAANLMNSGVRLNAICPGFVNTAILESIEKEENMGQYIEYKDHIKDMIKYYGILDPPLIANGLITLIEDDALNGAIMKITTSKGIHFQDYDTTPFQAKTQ
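20 nM HPGD preincubated 15 min at room temperature with compound in 50 mM Tris-HCl pH 8, 0.01% Tween 20. Started with 1 mM NAD+ and 30 uM prostaglandin E2; NADH fluorescence (360/450 nm) read 5 times over 30-s intervals, last minus first.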
PNC inhibitor: blocks assembly of the perinucleolar compartment; activity change (PNC), negative = inhibition, % at 10 µM; PC3M PTB-GFP, PNC prevalence imaging, 16 h; active compounds read low; hit rate 3.1% among 140,000; AID 2417;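 active = readout at or below -70, meaning at least 70% loss of cells showing the perinucleolar compartment, a nuclear body marking cancer cells; inconclusive = readout between -30 and a set limit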
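Compounds are pinned in duplicate onto adhered PC3M cells stably expressing GFP-tagged PTB and incubated 16 h at 37 C. Cells are then fixed, nuclei stained with Hoechst, and PNC-positive cells counted.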
HTT ATP protect: cytoprotection in Huntington HTT-Q103 PC12 cell model | PC12 HTT-Q103 induced, cytoprotection, ATP luminescence, 40 h | Potency, µM (series often up to 56.4 µM), actives largely listed as activators | hit rate 0.14% among 230,000; also: nearly all actives have a fitted effect of over 45% in size
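ATP quantification (ATPlite) reports survival of PC12 cells in which tebufenozide, 100 nM final, switches on Htt exon 1 with 103 glutamines linked to GFP; compounds are titrated.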
Hits are given with their value; [ ] = dose if it differs, or a comment. Unless noted, calls follow the shape of the dose curve; as a rule, active = well fitted curve in the direction sought with a large enough effect; inconclusive = small, poorly fitted or top-dose-only effect, or another doubt; inactive = no such curve, though single readings can be large; an effect the other way counts as inactive or inconclusive.

How did O=C(NC1CC1)c1nc2c(nnn2Cc2ccccc2Cl)c(=O)[nH]1 do in these assays?
ALDH1A1 block: inactive; HttQ103 aggreg: inactive; CBFb-RUNX1 inh: inactive; HPGD inh: 16µM; PNC inhibitor: inconclusive; HTT ATP protect: inactive[1.9 µM]

How did O=C(CNc1ccc2c(c1)OCO2)N/N=C\c1cn(Cc2ccc(F)cc2)c2ccccc12 do in these assays?
ALDH1A1 block: 2µM; HttQ103 aggreg: inactive; CBFb-RUNX1 inh: inactive; HPGD inh: inactive; PNC inhibitor: inactive

How did COc1cc(-c2nnc(NC(=O)c3ccc(S(=O)(=O)N4CCOCC4)cc3)o2)cc(OC)c1OC do in these assays?
ALDH1A1 block: inactive; HttQ103 aggreg: inactive; CBFb-RUNX1 inh: inactive; HTT ATP protect: inactive

How did Cn1c(SCC(N)=O)nnc1-c1ccc(C(C)(C)C)cc1 do in these assays?
ALDH1A1 block: inactive; HttQ103 aggreg: inactive[9.22 µM]; CBFb-RUNX1 inh: inactive; HTT ATP protect: inactive[10 µM]

How did COc1ccc(CSc2nc(C)[nH]c2[N+](=O)[O-])cc1[N+](=O)[O-] do in these assays?
HttQ103 aggreg: inactive[9.22 µM]; CBFb-RUNX1 inh: inactive; HTT ATP protect: inactive[10 µM]

Results for Cc1ccc(C(C)C)c(OCc2ccc(-c3nnco3)cc2)c1 ?
ALDH1A1 block: inactive; HttQ103 aggreg: inactive; CBFb-RUNX1 inh: inactive; HPGD inh: 10µM; PNC inhibitor: inactive; HTT ATP protect: inactive[10 µM]

What do the screens show for `CC1(C)OC(C(O)(c2cccc3c2oc2ccccc23)c2cccc3c2oc2ccccc23)C(C(O)(c2cccc3c2oc2ccccc23)c2cccc3c2oc2ccccc23)O1` (centres undefined)?
ALDH1A1 block: inactive[13.5 µM]; CBFb-RUNX1 inh: inactive[13.1 µM]; HTT ATP protect: inconclusive

Results for COc1ccc(CNc2ccc(C)c(C)c2)cc1 ?
ALDH1A1 block: inactive; HttQ103 aggreg: inactive[9.22 µM]; CBFb-RUNX1 inh: inactive; HTT ATP protect: inactive[10 µM]

How did Cc1sc(-n2c(C)cc(/C=C3\SC(=S)NC3=O)c2C)c(C#N)c1C do in these assays?
ALDH1A1 block: inactive; HttQ103 aggreg: inactive; CBFb-RUNX1 inh: inconclusive; HPGD inh: inconclusive; PNC inhibitor: inactive; HTT ATP protect: inactive

What do the screens show for `COc1cccc(/C=N/NC(=O)C(=O)Nc2ccccc2OC(F)(F)C(F)F)c1`?
ALDH1A1 block: inactive; HttQ103 aggreg: inactive; CBFb-RUNX1 inh: inactive; HPGD inh: inactive; PNC inhibitor: inactive; HTT ATP protect: inactive[10 µM]

Results for CCCCCOc1ccc2oc(=O)c3c(c2c1)CCCN3C(=O)CN1CCCC(C(=O)OCC)C1 (centres undefined) ?
ALDH1A1 block: 25.1µM; HttQ103 aggreg: inactive[9.22 µM]; CBFb-RUNX1 inh: inactive; HPGD inh: inactive; PNC inhibitor: inactive; HTT ATP protect: inactive

What do the screens show for `Cc1ccc(-n2cc3c(=O)n(C)c(=O)n(C)c3c2)cc1C`?
ALDH1A1 block: 14µM; HttQ103 aggreg: inactive; CBFb-RUNX1 inh: inactive; HPGD inh: inactive; PNC inhibitor: inactive; HTT ATP protect: inactive

Results for Cn1cccc1C(=O)N1CCC2(CC1)CN(C(=O)Nc1cccc(C#N)c1)C2 ?
ALDH1A1 block: 28.2µM; HPGD inh: inactive; HTT ATP protect: inactive

How did O=C(CSc1nnc(SCc2ccccc2)s1)N/N=C/C=C/c1ccccc1[N+](=O)[O-] do in these assays?
ALDH1A1 block: inactive; HttQ103 aggreg: inactive; CBFb-RUNX1 inh: inactive; HPGD inh: inactive; PNC inhibitor: inconclusive; HTT ATP protect: inactive[10 µM]

How did CC1CCCN(c2ccc(C(=O)NCc3ccccc3)cn2)C1 (centres undefined) do in these assays?
ALDH1A1 block: inconclusive; HttQ103 aggreg: inactive; CBFb-RUNX1 inh: inactive; HTT ATP protect: inactive

How did Cc1ccc(C2=N/C(=C\N3CCCCC3)C(=O)O2)cc1 do in these assays?
ALDH1A1 block: inconclusive; HttQ103 aggreg: inactive[9.22 µM]; CBFb-RUNX1 inh: inactive; HPGD inh: inconclusive; PNC inhibitor: inactive; HTT ATP protect: inactive

Results for COc1ccc(C2Nc3ccccc3C(=O)N2c2ccc(C)cc2)cc1Cn1nnc2ccccc21 (centres undefined) ?
ALDH1A1 block: inactive; HttQ103 aggreg: inactive; CBFb-RUNX1 inh: inactive; PNC inhibitor: inconclusive; HTT ATP protect: inactive

Results for Cc1ccc(C(=O)CC2(O)C(=O)N(Cc3ccc4c(c3)OCO4)c3ccccc32)cc1 (centres undefined) ?
ALDH1A1 block: 1.41µM; HttQ103 aggreg: inactive; CBFb-RUNX1 inh: inactive; HPGD inh: inactive; PNC inhibitor: inactive; HTT ATP protect: inactive

Results for CSCC[C@H](NC(=O)[C@@H]1CCCN1C(=O)CNC(=O)[C@H](CCCCN)NC(=O)[C@H](Cc1cnc[nH]1)NC(=O)[C@H](CO)NC(=O)[C@H](CC(C)C)NC(=O)[C@H](CCCN=C(N)N)NC(=O)[C@@H]1CCCN1C(=O)[C@H](CCCN=C(N)N)NC(=O)[C@@H]1CCC(=O)N1)C(=O)N1CCC[C@H]1C(=O)N[C@@H](Cc1ccccc1)C(=O)O ?
CBFb-RUNX1 inh: inactive

What do the screens show for `O=C(NCCSc1ccccc1)c1ccccc1Cl`?
ALDH1A1 block: inactive; HttQ103 aggreg: inactive; CBFb-RUNX1 inh: inactive; HPGD inh: 12.6µM; PNC inhibitor: inactive
